# Screens: PubChem, Center for Chemical Genomics, University of Michigan
# TAR Tat displ = TAR RNA-Tat peptide displacers, HIV-1, primary screen, biochemical, FRET, FAM/TAMRA-labeled Tat | HIV-1 TAR RNA, Tat peptide displacement FRET; active compounds read high | z-score (no concentration beside the values) | 0.6% of 100,000 active; active means z-score of 3 or more in at least 2 runs
# CDC25B-CDK2 inh = primary biochemical HTRF screen for blockers of M-phase inducer phosphatase 2 binding to CDK2/cyclin A | HTRF CDC25B-CDK2/CyclinA binding, anti-His/anti-Flag; active compounds read high | z-score (concentration not given with the values) | 0.72% of 94,000 active | AID 1259370, 2018; in the data active means z-score above about 3.2
# * hit, by the source's call; . = no result shown. Only some compounds are listed: those with a hit (about 0.9% of all), similar ones and a draw of the others.
SMILES,TAR Tat displ,CDC25B-CDK2 inh
CC(=O)c1ccc(Sc2cccc(C(F)(F)F)c2)c([N+](=O)[O-])c1,.,-2.2
C=C(C)C(CCC=C(C)C)C12C[C@@H](CC=C(C)C)C(C)(C)C(CC=C(C)C)(C(=O)/C(=C(/O)c3ccc(O)c(O)c3)C1=O)C2=O (some centres undefined),8.3*,.
CC(C)Cn1cc(NC(=O)N(Cc2ccccc2)C(C)C)c2ccccc2c1=O,6.6*,.
Cc1cccc(OCC(=O)OCc2cc(=O)n3oc(C)cc3n2)c1,1.5,.
Cc1nn(CCCC(=O)NCCCN2CCCC2)c(=O)c2cc3occc3n12,-0.27,-0.1
CCOc1cc(CNc2ccc(O)cc2)cc(Br)c1OCc1cccs1,-6.5,-0.71
COc1ccc(OC)c(C2CC(=O)N3CN(C4CCCCC4)CSC3=C2C#N)c1 (centres undefined),-0.96,5.3*
CN(Cc1ccccc1)C(=O)Cn1ncc2c1-c1ccccc1OC2,0.72,-1.1
O=C(c1cccs1)n1c(=O)oc2ccccc21,1.6,.
COc1ccc(C2=C(C)C(N3CCOCC3)=NS2(=O)=O)cc1,0.77,-0.72
COc1ccc(N2CSC3=C(C#N)C(c4ccc(O)c(OC)c4)CC(=O)N3C2)cc1 (centres undefined),-1.6,4*
CCOc1ccc(C2CC(=O)N3CN(Cc4cccnc4)CSC3=C2C#N)cc1 (centres undefined),-2.2,6.8*
C[C@H](Cc1ccc(O)c(O)c1)[C@@H](C)Cc1ccc(O)c(O)c1,.,-0.68
COCCNC(=O)Cn1ncn2c(cc3sc(C)cc32)c1=O,.,-0.42
O=C(Cn1nc2c(cc1=O)CCCC2)Nc1ccc2c(c1)OCO2,6.2*,.
Cc1c(NC(=O)CSc2nnc3c4ccccc4n(C)c3n2)c(=O)n(-c2ccccc2)n1C,1.6,1.2
Cn1c(C(=O)N2CCN(C(=O)c3ccco3)CC2)cc2c(=O)n(C)c3ccccc3c21,1.1,-1.7
CN1C(=O)C(O)(CC(=O)c2ccc(Cl)cc2)c2ccccc21 (centres undefined),0.13,-0.21
CCNc1cc(N2CCCC(C)C2)c2noc3c2c1C(=O)c1ccccc1-3 (centres undefined),4.5*,-0.57
O=C1CSC(c2cccc(NS(=O)(=O)c3ccc(Cl)cc3)c2)N1 (centres undefined),-0.4,.
COc1ccc(Br)cc1C1CC(=O)N2CN(Cc3ccccc3)CSC2=C1C#N (centres undefined),-1.1,3.2*
O=C(O)CSCC(=O)Nc1cc(C(F)(F)F)cc(C(F)(F)F)c1,.,8.4*
CC(=O)NC1=NN(C(C)=O)C(c2ccc(Sc3ccc(C)cc3)o2)S1 (centres undefined),2,-0.44
CCN(CC)c1cc2c(cc1F)c(=O)c(S(=O)(=O)c1cccc(Cl)c1)cn2CC,0.77,.
CN(C)c1ccc(C(CNS(C)(=O)=O)N2CCc3ccccc32)cc1 (centres undefined),0.81,.
SMILES,TAR Tat displ,CDC25B-CDK2 inh
C=Cc1ccc(Cn2c(C)c(CNCc3cccs3)c(C(=O)O)c2C)cc1,-0.19,1.3
Clc1ccccc1-c1nnc2sc(-c3cccnc3)nn12,.,-1.4
Nc1ccc(C(=O)O)c(O)c1 (tested in a mixture with another compound),16*,.
CC(=O)Oc1cc(OC(C)=O)c2c(c1)O[C@H](c1ccc(OC(C)=O)c(OC(C)=O)c1)[C@@H](OC(C)=O)C2,0.8,.
O=c1cnnc(Nc2ccc3c(c2)OCCO3)[nH]1,2,-1.3
O=C1CC(c2ccc(O)c(O)c2)c2c(nc(SCc3ccccc3)[nH]c2=O)N1 (centres undefined),17*,2.6
CSc1ccc(C2C3=C(Nc4c2c(=O)[nH]c(=O)n4C)c2ccccc2C3=O)cc1 (centres undefined),7.4*,-3
Cc1sc2ncn(CC(=O)N3CCCCCC3)c(=O)c2c1S(=O)(=O)N1CCN(C)CC1,.,19*
O=C1CC(c2ccco2)Cc2[nH]c(=O)c(-c3nc(-c4ccccc4)cs3)cc21 (centres undefined),-4.4,17*
CCC(C)Nc1ncnc2sc(C(=O)O)c(C)c12 (centres undefined),3.3,.
COc1ccc(Cc2nnc3sc(/C=C/c4ccco4)nn23)cc1,8.3*,2.1
CSc1ccc(C2C3=C(CCCC3=O)Nc3nc4ccccc4n32)cc1 (centres undefined),.,-2.7
CCN1CCN(c2cc(NCC(=O)O)c3c4c(onc24)-c2ccccc2C3=O)CC1,0.3,0.53
O=C(c1cnc2cc(-c3ccccc3)nn2c1)c1cc(Br)ccc1O,-0.18,-0.74
CCOc1ccc(-c2noc(CSc3nnc(-c4ccncc4)n3-c3ccccc3)n2)cc1,0.15,-0.35
CCN(C1=NC2CS(=O)(=O)CC2S1)c1cc(C)cc(C)c1 (centres undefined),-0.01,-0.57
CN1CCN(C(=O)Nc2ccccc2)c2cccnc21,2.5,-1.4
CCOc1cc(C2C3=C(CC(C)(C)CC3=O)NC3=C2C(=O)CC(C)(C)C3)ccc1OC,0.13,-0.77
Cc1cc(NC(=O)c2nn(-c3ccc(Cl)cc3)c(=O)n(C)c2=O)no1,0.53,.
O=C1C=C(NCCc2ccccc2)CC(c2ccco2)C1 (centres undefined),24*,-0.39
Clc1ccc(-c2noc3ncnc(NCCc4c[nH]c5ccccc45)c23)cc1,1.8,.
COc1ccccc1-n1cnc2cc(Nc3nnc(C)c4ccccc34)ccc21,2.1,-3.1
CC(C)N1CCn2c(nc3cc(NC(=O)c4ccco4)ccc32)C1,19*,10*
CCOC(=O)c1cn2c3c(ccc(Cl)c3c1=O)OC(C)C2 (centres undefined),17*,.
COc1ccc(C2=NC(c3ccsc3)NC(c3cc(Cl)ccc3O)C2)cc1 (centres undefined),-1,1.1
SMILES,TAR Tat displ,CDC25B-CDK2 inh
CCCSc1nc2c(c(=O)[nH]1)CCC2,2.1,-1.8
Cc1ccc2[nH]c(=O)c(-c3noc(-c4ccco4)n3)cc2c1,28*,10*
O=C1c2ccccc2-c2onc3c(N4CCN(C(=O)c5ccco5)CC4)cc(NCc4ccco4)c1c23,15*,1.6
Cc1ccc(C(=O)CSc2n[nH]c(-c3ccco3)n2)cc1C,15*,-4.1
Nc1ccc2nn(-c3cccc(Cl)c3)nc2c1,4*,-0.74
N#CC1=C2SCN(c3ccccc3F)CN2C(=O)CC1c1cccc(Br)c1 (centres undefined),-1,2.7
CN(C)c1ccc(C(CNS(=O)(=O)c2ccc(Br)cc2)N(C)C)cc1 (centres undefined),0.69,.
Cc1nn(-c2nc3ccccc3[nH]2)c2c1C(c1cc(F)cc(F)c1)CC(=O)N2 (centres undefined),1.5,.
Cc1ccc2oc(C(=O)Nc3sc4c(c3C(=O)NCc3ccco3)CCC4)cc(=O)c2c1,-2.3,-0.74
CC1CC(=O)Nc2cc(S(=O)(=O)Nc3cccc(Cl)c3)ccc2S1 (centres undefined),1.4,.
N#CC1=C2SCN(Cc3ccco3)CN2C(=O)CC1c1ccc(OCc2ccc(Cl)cc2)cc1 (centres undefined),-1.6,-0.73
CCSc1nn2c(=O)cc(COc3cc(C)ccc3C)nc2s1,7.7*,1.1
O=C(Nc1cccnc1)c1ccc2cccc(O)c2n1,6.4*,.
O=C(O)c1cccn1-c1cccnc1,1.2,0.77
O=C(c1ccc(Br)cc1)C(O)c1c[nH]c2ccccc12 (centres undefined),1.2,0.22
O=c1cc(-c2ccc(O)cc2)oc2cc(O)cc(O)c12,3.4,0.12
Cc1ccc(Cn2ccc(NC(=O)C3=CC(c4cccs4)=NS(=O)(=O)N3C)n2)cc1,2.4,-3.1
CCc1ccc(C(=O)CC2(O)C(=O)N(C(C)C)c3ccccc32)cc1 (centres undefined),-0.46,16*
CC1CCC(NC(=O)C2CCN(S(=O)(=O)c3ccc4[nH]c(=O)ccc4c3)CC2)CC1 (centres undefined),2.8,.
COc1ccc(-c2noc(NCCCOC(C)C)n2)cc1OC,1.1,.
Cc1ccccc1OCC(=O)OCc1cc(=O)n2nc(C(C)C)sc2n1,0.92,.
Cn1c(=O)[nH]c2nnc(-c3ccc4c(c3)OCO4)nc2c1=O,-0.58,-1.3
